The campaign covered roughly 140,000 compounds. About 1,400 (1%) were called active. The list comes from a sample in which actives are over-represented; it also holds similar structures and randomly drawn compounds. A number with no mark means an inactive call. No stated cut-off is given here; in the data, active means inhibition above about 17%; inactive means the rest.

The target of the assay is Neuropeptide Y receptor type 2 (Homo sapiens) (UniProt P49146). As to the kind of experiment: blockers of human neuropeptide Y Y2 receptor – cell-based, primary screen (AID 793).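 Further: 0% = vehicle with agonist challenge and 100% = reference antagonist with challenge.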 Particulars: NPY-Y2 expressing cells, antagonist mode; at 2.7 µM; active compounds read high.
Neuropeptide Y receptor type 2 (Homo sapiens), sequence (P49146 whole entry, looked up): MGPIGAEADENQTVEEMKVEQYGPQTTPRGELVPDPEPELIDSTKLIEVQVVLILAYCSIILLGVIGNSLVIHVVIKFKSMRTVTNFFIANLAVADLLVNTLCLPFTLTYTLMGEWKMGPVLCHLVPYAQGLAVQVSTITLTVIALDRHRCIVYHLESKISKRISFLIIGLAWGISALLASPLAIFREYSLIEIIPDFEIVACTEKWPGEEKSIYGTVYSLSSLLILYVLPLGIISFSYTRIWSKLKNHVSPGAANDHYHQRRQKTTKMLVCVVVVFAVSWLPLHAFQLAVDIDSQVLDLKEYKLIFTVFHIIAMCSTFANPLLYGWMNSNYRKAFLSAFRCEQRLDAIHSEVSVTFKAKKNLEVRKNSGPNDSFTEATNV
A word on the inhibition: it is the drop in the measured response relative to a control, in per cent. With `CNC(=S)N/N=C/c1ccc(OCc2ccccc2)c(Br)c1`, the inhibition was 6.18%.

With `CN(C)Cc1ccc(F)cc1Sc1cc(Cl)ccc1Cl`, the inhibition is 20.2% (active).

Turning to `CC1CN(S(=O)(=O)c2ccc(C(=O)Nc3sccc3C(N)=O)cc2)CC(C)O1` (stereo not drawn), the inhibition was -0.61%.

`O=C(N/N=C/c1ccc(Br)o1)c1cncc(Br)c1`: the inhibition was 0.35%.

Consider `O=C1OC(/C=C/c2ccccc2)=NC/1=C/c1ccco1`, for which the inhibition was 0.56%.

As to `Cc1ccc(/C=N/NC(=O)c2sccc2OCc2ccc(F)cc2)cc1`, the inhibition is 25.7% (active).

Turning to `CCC(=O)Nc1nc2ccccc2n1Cc1ccccc1C`, the inhibition is 3.41%.

For the compound `O=C(CCN1C(=O)c2ccccc2C1=O)Nc1ccncc1`, the inhibition was 1.5%.

Regarding `COc1ccc(CCn2nnnc2C(c2ccccc2)N2CCN(C)CC2)cc1OC` (stereo not drawn), the inhibition is 5.97%.

Regarding `NC(=O)COc1ccc2c3c(c(=O)oc2c1)CCCCC3`, the inhibition is 0.83%.

With `CCN1CCC2(CC1)N=C(c1ccc(F)cc1)C(=S)N2C(=O)c1ccc(C)cc1`, the inhibition is 1.56%.

`CCOn1c(SC(C)C)nc2ccccc2c1=O`: the inhibition was 7.2%.

For the compound `O=C(Nc1nnc(CCc2ccccc2)s1)C1CCCO1` (stereo not drawn), the inhibition was 3.28%.

With `CCC1(CC)Cc2ccccc2-c2nc3ccccc3c(=O)n21`, the inhibition was 7.5%.

On to `O=C(CNC(c1ccccc1)c1ccccc1)Nc1ccc(F)cc1`, for which the inhibition was 7.16%.

As for `C/C(N)=C(/C#N)C(=O)COC(=O)c1cc(-c2ccc(C)cc2)nc2ccccc12`, the inhibition is -0.91%.

On to `O=S(=O)(O)c1nc2ccccc2n1Cc1ccc(Cl)cc1`, for which the inhibition is 3%.

Consider `COc1ccc(CCNC(=O)CSc2nc(-c3ccc(OC)c(OC)c3)ccc2C#N)cc1`, for which the inhibition is 4.73%.

With `Cc1ccc(CN2CCN(/N=C/c3cccnc3)CC2)c(C)c1`, the inhibition is 2.92%.

As to `O=C(Nc1ccc(N2C(=O)c3cccc4cccc(c34)C2=O)cc1)c1ccc(N2CCCCC2)c([N+](=O)[O-])c1`, the inhibition is 0.97%.

As to `Cc1ccc(S(=O)(=O)N2CCN(CC(=O)N/N=C/c3ccc(Br)s3)CC2)cc1`, the inhibition is -1.25%.

With `Cc1ccccc1NC(=O)c1ccc(COc2ccc3c(C)cc(=O)oc3c2)cc1`, the inhibition was 1.18%.

As to `COc1cc2c3c(c1)/C(=C1/SC(=S)NC1=O)C(=O)N3C(C)(C)C=C2C`, the inhibition is -1.35%.

For `CCOC(=O)C(C)Sc1nc2ccccc2c(=O)n1CC1CCCCC1` (stereo not drawn), the inhibition was 18.5% (active).

As for `COC(=O)C(NC(=O)c1ccc(OC)cc1)(Nc1ncc(S(=O)(=O)c2ccc([N+](=O)[O-])cc2)s1)C(F)(F)F` (stereo not drawn), the inhibition is 0.75%.

With `COc1ccc2c(c1)C(C)=CC(C)(C)N2C(=O)Nc1ccccc1`, the inhibition is 0.85%.

As for `CCN(CC)S(=O)(=O)c1cccc(-c2n[nH]c(=S)n2/N=C/c2ccc(C(=O)OC)cc2)c1`, the inhibition is -0.07%.

`CC(=O)Nc1nonc1-c1nc2ccccc2n1Cc1ccccn1`: the inhibition was 0.29%.

As to `CCOC(=O)COc1ccc([N+](=O)[O-])cc1`, the inhibition was 1.59%.

On to `COc1ccc(-c2noc(COc3ccc(Cl)c(C)c3)n2)cc1`, for which the inhibition is 18.2% (active).

With `Cc1ccc2[nH]cc(CCNC(=O)c3ccc([N+](=O)[O-])cc3)c2c1`, the inhibition was -0.38%.

For the compound `N=c1n(CCc2ccccc2)c2ccccc2n1Cc1ccccc1F`, the inhibition was 23.1% (active).

As for `Nc1nc(SCc2ccc([N+](=O)[O-])cc2)c2ncn(C3OC(CO)C(O)C3O)c2n1` (stereo not drawn), the inhibition was 1.64%.

As to `OC(COc1ccc2ccccc2c1)CN1CCOCC1` (stereo not drawn), the inhibition was 1.96%.

`Cc1ccc(S(=O)(=O)N(Cc2ccc(Cl)cc2)c2ccccc2C(=O)NCc2cccnc2)cc1`: the inhibition is 35% (active).

Take `CCCn1c(N)c(C(=O)CSc2nnc(-c3cccnc3)n2-c2ccc(C)cc2C)c(=O)[nH]c1=O`: the inhibition is 2.5%.

Turning to `Cc1ccccc1N1CCN(CCCOc2ccc3c(C)cc(=O)oc3c2)CC1`, the inhibition is 22.1% (active).

Regarding `O=C(COC(=O)c1cc([N+](=O)[O-])ccc1NCc1ccccc1)NC1CCCCC1`, the inhibition is 5.74%.

As to `O=C(/C=C/c1ccc(F)cc1)NC(=S)NNC(=O)c1cccnc1`, the inhibition is 2.46%.

As for `c1cncc(-c2nnc3n2C2(CCCCC2)Cc2ccccc2-3)c1`, the inhibition is 1.77%.

For the compound `CCCc1[nH]nc2c1C(c1ccc(Br)s1)C(C#N)=C(N)O2` (stereo not drawn), the inhibition was 53.5% (active).

For the compound `CCOc1cc(CNCc2ccccn2)ccc1OCC(=O)NC(C)(C)C`, the inhibition was 2.66%.

For `Cc1cc(Oc2ccc(Cl)cc2)nc(SCC(=O)c2ccccc2)n1`, the inhibition was 48.6% (active).

Take `CCCCOC(=O)Nc1sc2nc(C)cc(C)c2c1-n1cccc1`: the inhibition was 4.45%.

Regarding `N#Cc1c(N)nc2c3c(sc(=N)c2c1N)NC(=O)CC3c1ccccc1Cl` (stereo not drawn), the inhibition is 1.65%.

In the case of `O=C(CC(=O)N/N=C\c1cccc(Cl)c1Cl)NCc1ccccc1`, the inhibition was 13.3%.

Consider `Cc1cccc(C)c1NC(=O)C(c1ccccc1)N1CC(=O)Nc2ccccc21` (stereo not drawn), for which the inhibition is 1.93%.

Regarding `CCN(c1ccc(NC(=O)COC(=O)CCc2nc3ccccc3n2-c2ccccc2)cc1)C(C)C`, the inhibition is -0.2%.

With `O=C(CC1CCCCC1)Nc1c2c(nn1-c1ccc(F)cc1)CS(=O)(=O)C2`, the inhibition was 21.6% (active).

In the case of `Cc1cc(C)nc(NC(=O)c2cccc([N+](=O)[O-])c2)c1`, the inhibition is 2.05%.

`O=C(NCCCO)/C(=C\C=C\c1ccccc1)NC(=O)c1ccccc1Cl`: the inhibition is 1.12%.

For `O=C(COC(=O)Cn1cnc2ccccc21)Nc1cccc2c1C(=O)c1ccccc1C2=O`, the inhibition is 4.37%.

In the case of `O=C(Nc1ccccc1N1CCN(c2ccccc2)CC1)c1cccc(F)c1`, the inhibition was 19.2% (active).

On to `Cn1c(=N)n(CC(O)c2ccccc2)c2ccccc21` (stereo not drawn), for which the inhibition was 6.24%.

As to `OCC(CO)(CO)NCc1ccc(-c2ccccc2)cc1`, the inhibition is 4.54%.

Take `CCCC(=O)Nc1ccc(Cl)c(NC(=O)c2ccc(Br)o2)c1`: the inhibition was -1.21%.

Take `Cc1ccc(-n2nc3c(c2NC(=O)CCC2CCCCC2)CS(=O)C3)cc1` (stereo not drawn): the inhibition was 6.05%.

For the compound `CC1(C)C(C=C(Cl)Cl)C1C(=O)N(Cc1ccc(Cl)cc1)C1CCS(=O)(=O)C1` (stereo not drawn), the inhibition was 5.56%.

In the case of `C=CCNC(=O)CCCOc1cccc(C)c1`, the inhibition is 1.38%.

Take `COc1ccc(C(=O)Nc2c(Cl)cc(Cl)cc2C(=O)N2CCC(C)CC2)cc1`: the inhibition was 3.91%.

On to `CCCC(O)(CCC)C(=O)NN(C(=O)CCl)c1cccc(C)c1`, for which the inhibition is 8.32%.

On to `C/C(=C/C(=O)N1CCN(C)CC1)C(=O)O`, for which the inhibition is 1.55%.

Regarding `C/C(=N\NS(=O)(=O)c1ccc(Br)cc1)c1cccs1`, the inhibition is 3.39%.

On to `CC(C)[C@@H]1NC(=O)c2cc([N+](=O)[O-])cc(I)c2NCCC[C@@H](C(=O)NC(CC(=O)O)C(N)=O)NC(=O)[C@H](CO)NC1=O` (stereo partly drawn), for which the inhibition is 2.25%.

Regarding `CC1CCN(C(=O)c2ccc(S(=O)(=O)Cc3cc(F)ccc3F)c([N+](=O)[O-])c2)CC1`, the inhibition was -1.09%.

Turning to `C=CCn1c(=N)n(CC(O)COc2ccc(OC)cc2)c2ccccc21` (stereo not drawn), the inhibition was 10.5%.

Take `COCCNC(=O)c1onc(CSc2cccc(C)c2)c1C(=O)O`: the inhibition was 5.73%.

Turning to `CNC(=S)NNC(=O)c1sccc1OCc1ccccc1`, the inhibition is -0.16%.

Turning to `Cc1ccc(Cn2c(NC(=O)c3ccco3)nc3ccccc32)cc1`, the inhibition is 15.8%.

Consider `CCOc1ccc(C(O)Cn2c(=N)n(CCN3CCCCC3)c3ccccc32)cc1` (stereo not drawn), for which the inhibition was 18.8% (active).

Turning to `COc1ccc2c(c1)C(C)=CC(C)(C)N2C(=O)CNCc1ccc2c(c1)OCO2`, the inhibition was 26.6% (active).

For the compound `CCC/C=C(\CCC)C(NC(=O)Cc1ccccc1)c1ccc(C(=O)OC)cc1` (stereo not drawn), the inhibition was 20.7% (active).

With `CCCc1cc(=O)[nH]c(SCc2cc(=O)oc3c(C)c(C)ccc23)n1`, the inhibition is 6.69%.

Regarding `CCCc1[nH]nc2c1C(C1CC=CCC1)C(C#N)=C(N)O2` (stereo not drawn), the inhibition was 2.32%.

Consider `CCCC(=O)Nc1cccc(NC(=S)NC(=O)C(C)Oc2ccc(Cl)cc2Cl)c1` (stereo not drawn), for which the inhibition is 0.34%.

Consider `O=C(Nc1nnc(C2COc3ccccc3O2)o1)c1ccc(F)cc1` (stereo not drawn), for which the inhibition is 7.93%.

Take `N=c1c2c(-c3ccccc3)c(-c3ccccc3)n(Cc3ccccc3)c2ncn1CCCO`: the inhibition is 72.4% (active).

Consider `CCCCOc1ccc(C(=O)NN2CCN(C)CC2)cc1`, for which the inhibition is 0.95%.

For the compound `O=C(C(=O)N1CCc2ccccc2C1)N1CCc2ccccc2C1`, the inhibition is -0.59%.

As for `CN(C)S(=O)(=O)c1cc(NC(=O)CN2C(=O)NC3(CCCc4ccccc43)C2=O)ccc1Cl` (stereo not drawn), the inhibition is -4.1%.

As for `O=C(OC1CCOC1=O)c1cccc(S(=O)(=O)Nc2ccc(F)cc2)c1` (stereo not drawn), the inhibition is 2.56%.

Turning to `CCOC(=O)/C(C#N)=C/c1ccc(N2CCN(Cc3ccccc3)CC2)cc1`, the inhibition is 5.28%.

Take `Cc1nn(CC(=O)Nc2ccc(N(C)C)cc2)c(C)c1[N+](=O)[O-]`: the inhibition was -0.15%.

Consider `CCCCN(CC)C(=S)Nc1ccc2nc3n(c(=O)c2c1)CCCCC3`, for which the inhibition was 3.37%.

Take `O=C(NC(Nc1nc2ccc([N+](=O)[O-])cc2s1)(C(F)(F)F)C(F)(F)F)c1ccccc1`: the inhibition is 29.6% (active).

`CCCC(=O)C1CCN(Cc2ccccc2)CC1`: the inhibition was 0.89%.

Turning to `CCCCCNC(=O)c1cccnc1SCC(=O)Nc1ccccc1OC`, the inhibition is 1.23%.

Regarding `CCS(=O)(=O)n1nc(-c2ccccc2)nc1SCc1ccccc1`, the inhibition was 11.5%.

Consider `COC(=O)c1cc2occc2n1Cc1nc(-c2ccccc2C)oc1C`, for which the inhibition was 11.1%.

In the case of `COc1cccc(-c2ccc(C#N)c(SCC(=O)NCCc3ccc(Cl)cc3)n2)c1`, the inhibition was 18.3% (active).

For `CCCCNC(=O)C1(c2ccc(OC)cc2)CCOCC1`, the inhibition is 3.6%.

Turning to `Cc1ccccc1OCC(=O)Nc1nc(C)c(C(=O)N(C)C)s1`, the inhibition was 5.58%.

As to `Cc1cc(C(=O)N/N=C/c2cc([N+](=O)[O-])cc(C)c2O)n[nH]1`, the inhibition is 9.9%.

The values above are taken from PubChem BioAssay AID793 (The Scripps Research Institute Molecular Screening Center, 2007).
